Experimental data: the supplement of paper PMC10981050
Several values for one entry are separate records, joined by “and”; a condition that tells them apart may be missing. Equal entries are not always repeated. Structures can show the parent of a compound that is named as a salt.

Experiments:
Experiment in all cases: cell viability relative to vehicle control; higher = less cytotoxic
Details in all cases: 10 µM
K562 = test system: K562
Summary of the method: (§1)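 Four leukaemia lines, as CRISPR-edited mutant clones and isogenic wild-type clones, were tested against Selleck bioactive, kinase and epigenetic probe libraries after removal of identity-inconsistent compounds. Cells were exposed to a single 10 µM dose for 48 h, and CellTiter-Glo luminescence was then read. Viability was calculated relative to the on-plate vehicle control.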

MARIMO = test system: MARIMO
Summary of the method: as §1

MOLM14 = test system: MOLM14
Summary of the method: as §1

OCI-AML2 = test system: OCI-AML2
Summary of the method: as §1

SMILES | cell viability (K562; SRSF2 genotype: SRSF2 P95H/wt) | cell viability (K562; SRSF2 genotype: SRSF2 wt/wt) | cell viability (MARIMO; SRSF2 genotype: SRSF2 P95H/wt) | cell viability (MARIMO; SRSF2 genotype: SRSF2 wt/wt) | cell viability (MOLM14; SRSF2 genotype: SRSF2 P95H/wt) | cell viability (MOLM14; SRSF2 genotype: SRSF2 wt/wt) | cell viability (OCI-AML2; SRSF2 genotype: P95H/wt) | cell viability (OCI-AML2; SRSF2 genotype: wt/wt)
COc1ccc2ccc(=O)oc2c1CC=C(C)C [Osthole (Osthol)] | 97.5% and 91.7% | 90.1% | 94.2% | 93.2% | 88.7% | 94.3% | 93.2% | 95.5%
CNCC[C@H](Oc1cccc2ccccc12)c1cccs1 [Duloxetine HCl (Cymbalta)] | 45.7% and 60.1% | 54.7% | 55% | 61.4% | 55.9% | 70.9% | 46.2% | 53.5%
CC1(C)CCC2(C(=O)O)CCC3=C(CCC4C3(C)CCC3C4(C)CC(O)C(O)C3(C)C(=O)O)C2C1 (stereo not given) [Polygalic acid] | 86.1% and 86.3% | 82% | 89.8% | 92% | 87.7% | 87.9% | 83.1% | 95.3%
Cc1ccc(C=O)o1 [5-Methyl furfural] | 104% | 95.7% | 99.8% | 94.2% | 99.1% | 101% | 103% | 103%
CCCC(=O)Nc1ccc(OCC(O)CNC(C)C)c(C(C)=O)c1 (stereo not given) [Acebutolol HCl] | 96.2% and 86.2% | 86.2% | 97.3% | 95.1% | 92.4% | 93.3% | 94.9% | 91.7%
CN(C)C/C=C/C(=O)Nc1ccc(C(=O)Nc2cccc(Nc3ncc(Cl)c(-c4c[nH]c5ccccc45)n3)c2)cc1 | 12.4% and 22.2% | 16.8% | 0.73% | 1.23% | 0.23% | 0.21% | 0.37% | 0.63%
CC(C)(C)c1cc(O)ccc1O | 99.8% and 100% | 93.8% | 21.6% | 0.51% | 48% | 54.4% | 37.9% | 29.7%
CC(C)[C@H](NC(=O)[C@H](CC(=O)O)NC(=O)[C@H](CCCCN)NC(=O)[C@@H](N)CCCN=C(N)N)C(=O)N[C@@H](Cc1ccc(O)cc1)C(=O)O [Thymopentin] | 92.2% and 89.2% | 87% | 86.4% | 94.6% | 95.8% | 91.6% | 77.9% | 89.5%
CC(=O)O[C@H](CC(=O)O)C[N+](C)(C)C [O-Acetyl-L-carnitine hydrochloride] | 112% and 110% | 110% | 110% | 110% | 101% | 108% | 105% | 104%
CCCCCCCCC[C@H](O)CC(=O)CCc1ccc(O)c(OC)c1 [10-Gingerol] | 92.4% and 91.5% | 98.5% | 91.1% | 92.4% | 90% | 94% | 82.5% | 82.4%
COC(=O)C1=C(C)NC(C)=C(C(=O)OC2CCCN(Cc3ccccc3)C2)C1c1cccc([N+](=O)[O-])c1 (stereo not given) [Benidipine hydrochloride] | 77.9% and 79.1% | 71.8% | 76.6% | 84.7% | 86.3% | 79.2% | 81.5% | 85.9%
CC(O)c1ccc(S(=O)(=O)NC(=O)NC2CCCCC2)cc1 (stereo not given) [Hydroxyhexamide] | 106% and 96% | 107% | 103% | 99% | 101% | 104% | 104% | 106%
OC[C@H]1O[C@@](CO)(OC[C@@]2(OC[C@@]3(OC[C@@]4(O[C@H]5O[C@H](CO)[C@@H](O)[C@H](O)[C@H]5O)O[C@H](CO)[C@@H](O)[C@@H]4O)O[C@H](CO)[C@@H](O)[C@@H]3O)O[C@H](CO)[C@@H](O)[C@@H]2O)[C@@H](O)[C@@H]1O [1F-Fructofuranosylnystose] | 110% and 109% | 104% | 109% | 103% | 103% | 107% | 101% | 108%
O=C(O)CCNc1cc(N2CCc3ccccc3CC2)nc(-c2ccccn2)n1 | 108% and 104% | 99.5% | 102% | 107% | 108% | 107% | 106% | 111%
CCOc1cc(N)c(Cl)cc1C(=O)NCC1CN(Cc2ccc(F)cc2)CCO1 (stereo not given) [Mosapride citrate] | 82.7% and 81.9% | 80% | 74.1% | 89.5% | 103% | 93.2% | 81.5% | 82.3%
CCNC(=O)c1[nH]nc(-c2cc(Cl)c(O)cc2O)c1-c1ccc(OC)cc1 | 19.1% and 31.3% | 23.6% | 33.6% | 28.2% | 2.11% | 1.17% | 12.6% | 19.3%
Cc1ncc([N+](=O)[O-])n1C [Dimetridazole] | 106% and 99.5% | 105% | 109% | 106% | 99.1% | 103% | 105% | 109%
COC(=O)c1ccc(O)c(OC)c1 [Methyl Vanillate] | 101% and 96.9% | 102% | 90.7% | 104% | 103% | 103% | 95.2% | 107%
Brc1ccc2[nH]ccc2c1 [5-Bromoindole] | 107% and 100% | 107% | 95.7% | 98% | 99.5% | 103% | 102% | 115%
O=c1ncn2nc(Sc3ccc(F)cc3F)ccc2c1-c1c(Cl)cccc1Cl | 84.8% and 86.8% | 83.6% | 77.9% | 84% | 82.1% | 92.9% | 64.1% | 68.6%

SMILES | cell viability (K562; SRSF2 genotype: SRSF2 P95H/wt) | cell viability (K562; SRSF2 genotype: SRSF2 wt/wt) | cell viability (MARIMO; SRSF2 genotype: SRSF2 P95H/wt) | cell viability (MARIMO; SRSF2 genotype: SRSF2 wt/wt) | cell viability (MOLM14; SRSF2 genotype: SRSF2 P95H/wt) | cell viability (MOLM14; SRSF2 genotype: SRSF2 wt/wt) | cell viability (OCI-AML2; SRSF2 genotype: P95H/wt) | cell viability (OCI-AML2; SRSF2 genotype: wt/wt)
CC[C@H]1[C@@H](O)[C@@H]2[C@H](CC[C@]3(C)[C@@H]([C@H](C)CCC(=O)O)CC[C@@H]23)[C@@]2(C)CC[C@@H](O)C[C@@H]12 [Obeticholic Acid] | 106% and 109% | 102% | 107% | 105% | 103% | 105% | 107% | 110%
CC(C)NCC(O)COc1ccc(COCCOC(C)C)cc1 (stereo not given) [Bisoprolol fumarate] | 94.1% and 90.5% | 89.9% | 93.2% | 94.5% | 83.8% | 91.5% | 93.6% | 99.8%
CCc1cc(C(N)=S)ccn1 [Ethionamide] | 97.4% and 93.4% | 91.2% | 97% | 98.1% | 106% | 100% | 94.3% | 97.7%
COc1ccc(C2=N[C@@H](c3ccc(Cl)cc3)[C@@H](c3ccc(Cl)cc3)N2C(=O)N2CCNC(=O)C2)c(OC(C)C)c1 [Nutlin-3] | 91.4% and 99.4% | 89.2% | 87.4% | 93.3% | 0.14% | 1.06% | 9.37% | 32.1%
O=C(Oc1cc(S(=O)(=O)c2ccccc2)ccc1[N+](=O)[O-])c1ccc(Cl)cc1 | 104% and 109% | 106% | 106% | 103% | 104% | 107% | 114% | 115%
O=C(O)CCc1ccc(O)cc1O [Hydroumbellic acid] | 96% and 92.8% | 90.8% | 95.6% | 104% | 100% | 100% | 93.3% | 106%
C[C@H]1[C@H](C)CC[C@]2(C(=O)O)CC[C@]3(C)C(=CC[C@@H]4[C@@]5(C)C[C@@H](O)[C@H](O)C(C)(C)[C@@H]5CC[C@]43C)[C@H]12 [Corosolic acid] | 94.6% and 95.3% | 93.5% | 94.7% | 107% | 97.3% | 96.1% | 103% | 99.7%
O=c1[nH]ccc2c(S(=O)(=O)N3CCCNCC3)cccc12 [Hydroxyfasudil (HA-1100)HCl] | 95.5% and 99.7% | 96.5% | 96.5% | 92.7% | 95.6% | 101% | 95.7% | 90.5%
OCC(O)C(O)C(O)C(O)CO (stereo not given) [Allitol] | 111% and 98.4% | 111% | 107% | 101% | 108% | 103% | 109% | 99.3%
CC1OC(OC2CCC3(C)C(CCC4(C)C3C=CC3=C5CC(C)(C)CCC5(CO)C(O)CC34C)C2(C)CO)C(O)C(OC2OC(CO)C(O)C(O)C2O)C1O (stereo not given) [Saikosaponin B2] | 93.5% and 88.7% | 86.8% | 91.5% | 106% | 96.3% | 95.1% | 93.9% | 100%
Cc1cc(C)nc(NC(=S)N2CCN(Cc3ccc(C(F)(F)F)cc3)CC2)c1 | 71.2% and 80.6% | 73.2% | 67.4% | 64.5% | 77.3% | 86.6% | 37.8% | 54%
Cc1cc(CS(=O)(=O)c2ccccc2)cc(OCc2ccc(CN3CCC[C@@H]3CO)cc2)c1 | 98.9% and 101% | 95.6% | 98.9% | 103% | 96.5% | 104% | 98.7% | 92.6%
CC[C@H]1OC(=O)C[C@@H](O)[C@H](C)[C@@H](O[C@@H]2O[C@H](C)[C@@H](O[C@H]3C[C@@](C)(O)[C@@H](O)[C@H](C)O3)[C@H](N(C)C)[C@H]2O)[C@@H](CC=O)C[C@@H](C)C(=O)/C=C/C(C)=C/[C@@H]1CO[C@@H]1O[C@H](C)[C@@H](O)[C@@H](OC)[C@H]1OC [Tylosin] | 99.6% and 98.3% | 102% | 106% | 109% | 101% | 105% | 105% | 112%
S=C(NCc1ccc2c(c1)OCO2)N1CCN(c2ncnc3c2oc2ccccc23)CC1 [Amuvatinib (MP-470)] | 62.3% and 74.9% | 64.2% | 50.3% | 41.5% | 68.2% | 76.4% | 28% | 42.5%
OCc1cc(C(O)CNCCCCCCOCCCCc2ccccc2)ccc1O (stereo not given) [Salmeterol] | 77.8% and 87.8% | 88.4% | 67.7% | 68.6% | 62.8% | 74.9% | 55.2% | 60.2%
O=C(O)[C@H](O)c1ccccc1 [(R)-(-)-Mandelic acid] | 94% and 92.9% | 89.4% | 91.2% | 105% | 91.8% | 92.6% | 98.2% | 106%
Cc1cc(C(C)(C)C)cc(C)c1CC1=NCCN1 [Xylometazoline HCl] | 92.4% and 97.6% | 99.5% | 95.4% | 105% | 102% | 103% | 93.4% | 99.7%
C[C@@H](Oc1cc(-n2cnc3ccc(CN4CCN(C)CC4)cc32)sc1C(N)=O)c1ccccc1C(F)(F)F | 31.9% and 32.9% | 34.1% | 35.9% | 34.3% | 16.8% | 7.12% | 4.11% | 17.1%
CCn1c(=O)c2c(nc(/C=C/c3ccc(OC)c(OC)c3)n2C)n(CC)c1=O [Istradefylline (KW-6002)] | 90.7% and 83.8% | 85.1% | 81.1% | 95.3% | 96.5% | 97.6% | 117% | 92.4%
O=C(O)CSc1nnc(Br)n1-c1ccc(C2CC2)c2ccccc12 [Lesinurad] | 98.3% and 93.5% | 97.5% | 95.1% | 108% | 98.7% | 101% | 96.9% | 100%
